Experimental findings from PubChem BioAssay (NCATS) are described below.

Assay [1] is described as follows: qHTS assay for measurement of the activity of small molecule inhibitors on Zika virus induced Caspase-3 activity in human astrocytoma cells (AID 1224859). Note: potency is the fitted concentration of half-maximal effect. The method in brief: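 Compound added 1 h pre-infection; ZIKV 2 FFU/cell on SNB-19 cells, 6 h, 37 C/5% CO2. Caspase-Glo 3/7 luminescence; values as % inhibition of ZIKV-induced caspase activity.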
Background: qHTS replaces the single test concentration by a dilution series.

The nature of assay [2]: qHTS assay to identify small molecule inhibitors of chordoma cells - UCH-2 (AID 1259356). Note: potency is the fitted concentration of half-maximal effect.
The nature of assay [3]: qHTS assay to identify small molecule inhibitors of chordoma cells - UCH-1 (AID 1259355). Note: nearly all actives have a fitted effect of over 55% in size. Note: potency is the fitted concentration of half-maximal effect; series mostly up to about 46 µM. Put shortly:
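Luminescent ATP read-out (CellTiter-Glo, 30min at room temperature) measured viability of UCH-1 cells exposed for 48hr to test drugs at 15 concentrations, co-dosed with a five-agent combination of auranofin, camptothecin, doxorubicin, rubitecan and topotecan.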

Assay [4] is described as follows: P-glycoprotein substrates identified in KB-3-1 adenocarcinoma cell line, qHTS therapeutic library screen (AID 1346986). Note: nearly all actives have a fitted effect of over 60% in size. The method in brief:
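KB-3-1 parental cells and P-gp-overexpressing KB-8-5-11 (colchicine omitted during assay) plated at 500 cells/well, dosed in dose-response, incubated 72 h at 37 degree C. CellTiter-Glo luminescence read; KB-8-5-11 also tested with tariquidar.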

Results filed as inconclusive are left out. Calls of active or inactive are those of the source. Calls come from the whole dose curve; as a rule, active = well fitted curve in the direction sought with a large enough effect; inconclusive = small, poorly fitted or top-dose-only effect, or another doubt; inactive = no such curve, though single readings can be large; an effect the other way counts as inactive or inconclusive.

On to `Cc1c(C(=O)O)c(O)cc2c1C(=O)c1c(O)c([C@@H]3O[C@H](CO)[C@@H](O)[C@H](O)[C@H]3O)c(O)c(O)c1C2=O`, for which the Potency entry in assay [1] and in assay [2] was “inactive” throughout.
Regarding `Cc1c(Nc2ncccc2C(=O)O)cccc1C(F)(F)F`, the Potency result in assay [1], in assay [3] and in assay [2] was “inactive” in each case.
In the case of `CCCCCCOc1ccccc1C(N)=O`, the Potency result in assay [1], in assay [3] and in assay [2] was “inactive” in each case.
`CCOc1ccc2nc(S(N)(=O)=O)sc2c1`: the Potency entry in assay [1] and in assay [2] was “inactive” throughout.
As to `C[N+](C)(C)CCOP(=O)(O)OP(=O)([O-])OC[C@H]1O[C@@H](n2ccc(N)nc2=O)[C@H](O)[C@@H]1O`, the Potency entry in assay [1], in assay [3] and in assay [2] was “inactive” in each case.
In the case of `Nc1cc(-c2ccncc2)c[nH]c1=O`, the Potency entry in assay [1], in assay [3] and in assay [2] was “inactive” in each case.
On to `CCCOC(=O)c1ccc(O)cc1`, for which the Potency entry in assay [1], in assay [3] and in assay [2] was “inactive” in each case.
For the compound `COc1ccc(/C=C/C(=O)Nc2ccccc2C(=O)O)cc1OC`, in assay [1], the Potency is 7.08 µM (active). Besides, the Potency entry in assay [3] and in assay [2] was “inactive” in each case.
In the case of `CCOC(=O)c1ccccc1O`, the Potency result in assay [1], in assay [3] and in assay [2] was “inactive” throughout.
For `C=CCCCCCCCCC(=O)O`, the Potency result in assay [1], in assay [3] and in assay [2] was “inactive” throughout.
As to `CCCCC1C(=O)N(c2ccccc2)N(c2ccc(O)cc2)C1=O` (stereo not given), the Potency entry in assay [1], in assay [3] and in assay [2] was “inactive” each time.
Take `COc1cccc2c1C(=O)c1c(O)c3c(c(O)c1C2=O)C[C@@](O)(C(=O)CO)C[C@@H]3O[C@H]1C[C@H](N)[C@H](O[C@@H]2CCCCO2)[C@H](C)O1`: the Potency result in assay [1] is “inactive”. Moreover, the Potency in assay [3] was 3.98 µM (active); in assay [2], 18.3 µM (active).
On to `CC(N)C(=O)OC(C)(C)Cc1ccc(Cl)cc1` (stereo not given), for which the Potency result in assay [1], in assay [3] and in assay [2] was “inactive” in each case.
For `Nc1ccc(C(=O)O)c(O)c1`, the Potency result in assay [1], in assay [3] and in assay [2] was “inactive” throughout.
`O=C(O)/C=C/C(O)c1ccc(Cl)cc1` (stereo not given): the Potency entry in assay [1], in assay [3] and in assay [2] was “inactive” each time.
Take `Cc1nc2ccccc2n1Cc1ccc(Cl)cc1`: the Potency result in assay [1], in assay [3] and in assay [2] was “inactive” each time.
For `CCCCCCCCCCCC(=O)[O][Sn]([CH2]CCC)([CH2]CCC)[O]C(=O)CCCCCCCCCCC`, the Potency entry in assay [1] and in assay [2] was “inactive” throughout.
For `CN(C)CCn1nnnc1SCC1=C(C(=O)O)N2C(=O)[C@@H](NC(=O)Cc3csc(N)n3)[C@H]2SC1`, the Potency result in assay [1], in assay [3] and in assay [2] was “inactive” in each case.
As to `c1ccc2sc(SSc3nc4ccccc4s3)nc2c1`, the Potency result in assay [1], in assay [3] and in assay [2] was “inactive” each time.
On to `N=c1ccn2c(n1)O[C@H]1[C@H](O)[C@@H](CO)O[C@H]12`, for which the Potency result in assay [1], in assay [3] and in assay [2] was “inactive” each time.
For the compound `C=CC(N)CCC(=O)O` (stereo not given), the Potency entry in assay [1], in assay [3] and in assay [2] was “inactive” each time.
`CN(C)[C@@H]1C(=O)C(C(=O)NCN2CCCC2)=C(O)[C@@]2(O)C(=O)C3=C(O)c4c(O)cccc4[C@@](C)(O)C3C[C@@H]12` (stereo not given in full): the Potency result in assay [1], in assay [3] and in assay [2] was “inactive” each time.
As for `CCCSc1ccc2nc(NC(=O)OC)[nH]c2c1`, the Potency result in assay [1] and in assay [2] was “inactive” throughout.
`CC(C(=O)O)c1ccc(C(=O)c2ccccc2)s1` (stereo not given): the Potency in assay [1] is 14.1 µM (active). Moreover, the Potency entry in assay [3] and in assay [2] was “inactive” in each case.
In the case of `O=C(O)c1cc(O)c(O)c(O)c1`, the Potency result in assay [1], in assay [3] and in assay [2] was “inactive” in each case.
On to `O=C(O)c1ccccc1Nc1cccc(C(F)(F)F)c1`, for which the Potency result in assay [1], in assay [3] and in assay [2] was “inactive” each time.
`O=C(OCc1ccccc1)c1ccccc1`: the Potency result in assay [1], in assay [3] and in assay [2] was “inactive” in each case.
With `COC(=O)[C@H]1[C@H]2C[C@@H]3c4[nH]c5cc(OC)ccc5c4CCN3C[C@H]2C[C@@H](OC(=O)/C=C/c2cc(OC)c(OC)c(OC)c2)[C@@H]1OC`, the Potency result in assay [3], in assay [2] and in assay [4] was “inactive” throughout.
